Data as given in the supplement of paper PMC11402862.

Molecular target: FXR LBD (GAL4 fusion) (UniProt Q96RI1)
Assay: luciferase reporter transactivation, fold of solvent control; higher = stronger receptor activation
Conditions: HEK293T, exposure time: 24 h
Method: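 HEK293T cells were transiently transfected with a GAL4-DBD fused to the ligand-binding domain of a human nuclear receptor (PPARα, PPARγ, PPARδ, FXR, LXRα, PXR, RARα or CAR), the GAL4-(UAS)5-TK firefly luciferase reporter and a Renilla luciferase normalisation plasmid. Cells were exposed to compound for 24 h in 0.5% DMSO. Firefly/Renilla luciferase was expressed as fold of the solvent control (=1). Values are the mean of 2-3 biological replicates; receptor agonists were used as positive controls.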

Chain of FXR LBD (GAL4 fusion) (Q96RI1 whole entry, looked up, the tested form may be a part): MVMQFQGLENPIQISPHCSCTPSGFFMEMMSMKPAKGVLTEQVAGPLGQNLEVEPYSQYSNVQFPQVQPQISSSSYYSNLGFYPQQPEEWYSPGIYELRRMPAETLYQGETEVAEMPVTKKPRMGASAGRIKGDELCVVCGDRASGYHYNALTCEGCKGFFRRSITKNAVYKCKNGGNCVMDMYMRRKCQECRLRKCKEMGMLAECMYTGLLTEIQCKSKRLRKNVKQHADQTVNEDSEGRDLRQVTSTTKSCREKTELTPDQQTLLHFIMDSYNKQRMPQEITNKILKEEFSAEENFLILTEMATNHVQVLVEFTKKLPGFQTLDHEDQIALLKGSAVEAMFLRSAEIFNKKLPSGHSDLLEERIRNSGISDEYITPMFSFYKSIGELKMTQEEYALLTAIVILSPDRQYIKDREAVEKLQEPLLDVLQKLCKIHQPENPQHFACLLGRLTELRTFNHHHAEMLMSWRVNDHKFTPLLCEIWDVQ

Question: For O=C(O)C(F)(F)C(F)(F)C(F)(F)C(F)(F)F [perfluoropentanoic acid], which luciferase reporter transactivation (concentration: 1 µM) is on record?
Answer: Its luciferase reporter transactivation is 0.969.

Question: What about the luciferase reporter transactivation (concentration: 5 µM) of the same compound?
Answer: Its luciferase reporter transactivation is 1.05.

Question: What about the luciferase reporter transactivation (concentration: 10 µM) of the same compound?
Answer: Its luciferase reporter transactivation is 1.05.

Question: What about the luciferase reporter transactivation (concentration: 25 µM) of the same compound?
Answer: Its luciferase reporter transactivation is 1.12.

Question: What about the luciferase reporter transactivation (concentration: 50 µM) of the same compound?
Answer: Its luciferase reporter transactivation is 1.18.

Question: And the luciferase reporter transactivation (concentration: 100 µM)?
Answer: The luciferase reporter transactivation was 1.11.

Question: And the luciferase reporter transactivation (concentration: 250 µM)?
Answer: The luciferase reporter transactivation was 1.18.

Question: What about the luciferase reporter transactivation (concentration: 500 µM) of the same compound?
Answer: Its luciferase reporter transactivation is 2.08.

Question: O=S(=O)(O)CCC(F)(F)C(F)(F)C(F)(F)C(F)(F)C(F)(F)C(F)(F)C(F)(F)C(F)(F)F [8:2 fluorotelomer sulfonic acid] was tested. Which luciferase reporter transactivation (concentration: 1 µM) did it give?
Answer: Its luciferase reporter transactivation is 0.842.

Question: What about the luciferase reporter transactivation (concentration: 5 µM) of the same compound?
Answer: Its luciferase reporter transactivation is 1.12.

Question: What about the luciferase reporter transactivation (concentration: 10 µM) of the same compound?
Answer: Its luciferase reporter transactivation is 1.16.

Question: And the luciferase reporter transactivation (concentration: 25 µM)?
Answer: The luciferase reporter transactivation was 1.21.

Question: What about the luciferase reporter transactivation (concentration: 50 µM) of the same compound?
Answer: Its luciferase reporter transactivation is 1.53.

Question: What about the luciferase reporter transactivation (concentration: 100 µM) of the same compound?
Answer: Its luciferase reporter transactivation is 4.17.

Question: What about the luciferase reporter transactivation (concentration: 250 µM) of the same compound?
Answer: The luciferase reporter transactivation was 3.41.

Question: What about the luciferase reporter transactivation (concentration: 500 µM) of the same compound?
Answer: Its luciferase reporter transactivation is 2.14.

Question: Which results are given for O=S(=O)(O)CCC(F)(F)C(F)(F)C(F)(F)C(F)(F)C(F)(F)C(F)(F)F [6:2 fluorotelomer sulfonic acid]?
Answer: luciferase reporter transactivation (concentration: 1 µM): 1.09; luciferase reporter transactivation (concentration: 5 µM): 0.835; luciferase reporter transactivation (concentration: 10 µM): 1.32; luciferase reporter transactivation (concentration: 25 µM): 1.37; luciferase reporter transactivation (concentration: 50 µM): 1.75; luciferase reporter transactivation (concentration: 100 µM): 2.38

Question: Which luciferase reporter transactivation (concentration: 1 µM) does the source give for OCCC(F)(F)C(F)(F)C(F)(F)C(F)(F)C(F)(F)C(F)(F)F [6:2 fluorotelomer alcohol] here?
Answer: Its luciferase reporter transactivation is 0.815.

Question: And the luciferase reporter transactivation (concentration: 5 µM)?
Answer: The luciferase reporter transactivation was 0.885.

Question: What about the luciferase reporter transactivation (concentration: 10 µM) of the same compound?
Answer: The luciferase reporter transactivation was 0.96.

Question: And the luciferase reporter transactivation (concentration: 25 µM)?
Answer: The luciferase reporter transactivation was 0.834.

Question: And the luciferase reporter transactivation (concentration: 50 µM)?
Answer: Its luciferase reporter transactivation is 0.847.

Question: And the luciferase reporter transactivation (concentration: 100 µM)?
Answer: Its luciferase reporter transactivation is 0.833.

Question: And the luciferase reporter transactivation (concentration: 250 µM)?
Answer: The luciferase reporter transactivation was 0.628.

Question: And the luciferase reporter transactivation (concentration: 500 µM)?
Answer: The luciferase reporter transactivation was 0.416.

Question: With CC(C)c1onc(-c2c(Cl)cccc2Cl)c1COc1ccc(/C=C/c2cccc(C(=O)O)c2)c(Cl)c1 as the compound, how does the luciferase reporter transactivation (concentration: 10 µM) read?
Answer: Its luciferase reporter transactivation is 50.2.
